High-throughput results (PubChem)
Vif-APOBEC3G blk: Vif-A3G binding inhibition | Q9HC16 | HeLa A3G-eYFP + Vif (tagged APOBEC3G with the HIV-1 protein that degrades it), YFP fluorescence, overnight | Potency, µM (doses to about 46.1 µM), for the others: at the top dose activity, negative = active, most hits filed as inhibitors | 410,000 tested, 0.076% active | AID 602310; also: potency is read from the fitted curve at half-maximal effect; % is scaled to controls: 0 for no effect and ±100 for the full control effect; nearly all actives have a fitted effect of over 60% in size
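HeLa cells stably expressing Vif and C-terminally eYFP-tagged A3G, seeded overnight at 37 deg C, then exposed to compound by pintool overnight at 37 deg C. Rise in yellow fluorescence (Ex 488/Em 500-530, Acumen) marks blocked Vif-driven A3G degradation.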
TrxR1 inh: inhibitors of rat thioredoxin reductase 1 | O89049 | recombinant rTrxR1, NADPH fluorescence consumption, selenite substrate | Potency, µM (top dose mostly 114 µM), inactives show at the highest dose activity change, negative = inhibition, hits mostly inhibitors | 390,000 tested, 1% active; also: potency is read from the fitted curve at half-maximal effect; % is scaled to controls: 0 for no effect and ±100 for the full control effect; nearly all actives have a fitted effect of over 65% in size
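Rat TrxR1 (90 nM in the dispensed reagent) was pre-reduced with 400 uM NADPH for 5 min at room temperature, then incubated with compound for 15 min. After 400 uM selenite was added, NADPH fluorescence (Ex 340/Em 450 nm) was followed for 8 min.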
TrxR1 substrate: is turned over as a substrate by rat TrxR1. 390,000 tested, 0.01% active. purified TrxR1 substrate turnover, NADPH consumption readout. AID 588456. O89049. Potency, µM (top dose mostly 114 µM), for the others: at the highest dose activity change, negative = substrate turnover; also: potency is read from the fitted curve at half-maximal effect; % is scaled to controls: 0 for no effect and ±100 for the full control effect; nearly all actives have a fitted effect of over 50% in size
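Rat TrxR1, dispensed at 90 nM, was prereduced with 400 uM NADPH (final) for 5 min at ~22 deg C, then incubated with compound 15 min before 400 uM selenite. A first-read NADPH fluorescence drop versus no-compound background flagged substrates.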
Vif-APOBEC3F blk: Vif-A3F binding inhibition; Potency, µM (highest dose often 46.1 µM), without a hit: at the top dose activity, negative = active; HeLa A3F-eYFP + Vif (tagged APOBEC3F with the HIV-1 protein that degrades it), YFP fluorescence increase; AID 602313; 390,000 tested, 0.2% active; also: potency is read from the fitted curve at half-maximal effect; % of control where 0% means no effect; nearly all actives have a fitted effect of over 65% in size
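Fluorescence increase (Ex 488/Em 500-530) after overnight compound treatment at 37 deg C flags inhibition of Vif-driven A3F-eYFP loss in stable HeLa A3F-eYFP/Vif cells seeded overnight beforehand.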
VDR inhibitor: blocks the human vitamin D receptor; AID 504847; VDR-SRC2-3 peptide fluorescence polarization, 2 h; 400,000 tested, 0.93% active; Potency, µM, for inactives: max response, negative = inhibition, hits mostly inhibitors; also: potency is read from the fitted curve at half-maximal effect; % is scaled to controls: 0 for no effect and ±100 for the full control effect
Target sequence (P11473 whole entry, looked up): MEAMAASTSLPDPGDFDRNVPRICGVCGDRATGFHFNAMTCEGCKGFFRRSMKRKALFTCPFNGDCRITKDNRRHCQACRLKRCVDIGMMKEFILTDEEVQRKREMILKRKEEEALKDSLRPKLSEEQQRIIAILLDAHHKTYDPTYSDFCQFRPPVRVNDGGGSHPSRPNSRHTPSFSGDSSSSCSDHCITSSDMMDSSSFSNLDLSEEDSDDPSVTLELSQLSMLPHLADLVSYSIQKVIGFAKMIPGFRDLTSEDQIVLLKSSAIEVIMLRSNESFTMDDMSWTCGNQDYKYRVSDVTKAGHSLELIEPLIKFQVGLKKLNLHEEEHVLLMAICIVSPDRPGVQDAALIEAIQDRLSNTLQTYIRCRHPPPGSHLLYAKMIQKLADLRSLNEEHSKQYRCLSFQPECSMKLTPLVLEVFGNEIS
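FP read-out; VDR + SRC2-3 coactivator peptide; 23 nl compound by pintool; 2 h RT incubation; reagents held at 4 deg C, protected from light.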
USP1-UAF1 confirm: blocks human USP1/UAF1 cleavage of Ub-Rhodamine | shares compounds with VDR inhibitor | Ub-Rhodamine cleavage, fluorescence kinetic read | Potency, µM (top dose mostly 114 µM), without a hit: at the top dose activity change, negative = inhibition, actives largely listed as inhibitors | 50 tested, 50% active
VDR inh confirm: confirmation of human vitamin D receptor inhibitors; shares compounds with VDR inhibitor; VDR-coactivator inhibition assay, qHTS confirmation; Potency, µM, most hits filed as inhibitors; 840 tested, 89% active; AID 602199; also: potency is read from the fitted curve at half-maximal effect
VDR FP: blocks human VDR-coactivator binding in fluorescein assay; AID 602200; Potency, µM (series often up to 57.1 µM), without a hit: at the highest dose activity change, negative = inhibition, actives largely listed as inhibitors; shares compounds with VDR inhibitor; VDR-coactivator binding, fluorescein fluorescence polarization; 840 tested, 48% active; also: potency is read from the fitted curve at half-maximal effect
VDR bla reporter: inhibits human VDR in beta-lactamase reporter cells. shares compounds with VDR inhibitor. VDR beta-lactamase reporter cells, FRET ratio; cells co-treated with VDR agonist LG190178. Potency, µM (titrated, usually from 46.1 µM), without a hit: at the top dose activity change, negative = inhibition, hits mostly inhibitors. 840 tested, 23% active; also: potency is read from the fitted curve at half-maximal effect; % is scaled to controls: 0 for no effect and ±100 for the full control effect
VDR viability: counter-screen for vitamin D receptor inhibitors: cytotoxicity. shares compounds with VDR inhibitor. cytotoxicity counter-screen, cell viability, qHTS. Potency, µM (series often up to 48.3 µM), inactives show at the highest dose activity change, negative = cytotoxicity, hits mostly cytotoxic. 840 tested, 18% active;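 also: potency is read from the fitted curve at half-maximal effect; plate controls were DMSO for no effect and high-concentration cycloheximide for full effect; nearly all actives have a fitted effect of over 75% in size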
Active calls of the source: *; u = inconclusive; x = no result shown; [ ] = dose if it differs, or a comment. The list is not random: actives were taken first. Their share in the collection is about 1.8%. Calls follow the shape of the dose curve; as a rule, active = well fitted curve in the direction sought with a large enough effect; inconclusive = small, poorly fitted or top-dose-only effect, or another doubt; inactive = no such curve, though single readings can be large; an effect the other way counts as inactive or inconclusive.

SMILES	Vif-APOBEC3G blk	TrxR1 inh	TrxR1 substrate	Vif-APOBEC3F blk	VDR inhibitor	VDR inh confirm	VDR FP	VDR bla reporter	VDR viability	others
Cc1noc(C)c1-c1nc(N2CCN(C)CC2)c2ccccc2n1	x	x	x	x	-14%	x	x	x	x
CCN1CCN(C(=S)c2ccc(Cl)cc2)CC1	-1%	-17%[57.1 µM]	-7%[57.1 µM]	-2%	35µM*	9.5*	u	1%	2%
CCCNC(=O)Cn1c(SCc2ccccc2C)nc2ccncc21	-5%	3%	-1%	x	-5%	x	x	x	x
COc1ccc(CN2c3c(Br)cccc3C(=O)CS2(=O)=O)cc1	-5%	-26%	-5%	-3%	-2%	x	x	x	x
O=C(Nc1ccc2nc(-c3ccco3)[nH]c2c1)c1ccco1	-7%	u	-7%	1%	-7%	x	x	x	x
O=C1NC2c3ccccc3CC2O1 (centres undefined)	0%	8%	8%[57.1 µM]	6%	-17%	x	x	x	x
CN(C)c1ccc(-n2cccc2/C=C/[N+](=O)[O-])cc1	u	-66%	-14%[57.1 µM]	u	35µM*	13*	8.9µM*	u	u
CC(C)(Sc1ccc(CCN(CCCCC2CCCCC2)C(=O)NC2CCCCC2)cc1)C(=O)O	-2%	u	-5%[57.1 µM]	-1%	40µM*	x	x	x	x	USP1-UAF1 confirm=33µM*
O=C(CSc1nc(-c2ccccc2)[nH]c1-c1ccccc1)Nc1ccc2c(c1)OCO2	u	-5%	5%	2%	9%	x	x	x	x
C/C(=C\c1ccc(C(=O)O)cc1)c1ccc2c(c1)C(C)(C)CCC2(C)C	-1%	24%[57.1 µM]	190%[57.1 µM]	1%	-1%	x	x	x	x	USP1-UAF1 confirm=u
CS(=O)(=O)c1sc(C#N)c2c1C(=O)CC(c1ccccc1)C2 (centres undefined)	-23%	-86%	-4%	1%	14µM*	8.4*	u	15µM*	3.7µM*
O=C(/C=C/c1ccc(C(F)(F)F)cc1)OC(C(=O)NC1CC1)c1ccccc1 (centres undefined)	0%	9%	4%[0.0914 µM]	x	x	x	x	x	x
O=C(O)CN1C(=O)/C(=C\c2cc(Br)ccc2OCc2ccc(F)cc2)SC1=S	0%	-12%	-5%	1%	71µM*	u	32µM*	24%	11%
CCOC(=O)COc1ccc(/C=C/[N+](=O)[O-])c(OCC(=O)OCC)c1	-25%	u	3%	-1%	13µM*	6.7*	u	u	13µM*
COc1ccc(-c2nc(CN3CCC(C(=O)NCCCOC(C)C)CC3)c(C)o2)cc1OC	-2%	24%	17%	1%	-5%	x	x	x	x
Cc1sc2c(c1C)C(=O)NC(c1ccccc1F)N2 (centres undefined)	-15%	2%	3%	-4%	32µM*	6.7*	u	9%	2%
COc1cccc(C(=O)/C=C/c2ccc(OCC#N)c(OC)c2)c1	u	-30%	-11%	u	50µM*	27*	14µM*	u	u
COc1ccc(OC)c(NC(=O)c2nc(S(=O)(=O)Cc3ccccc3)ncc2Cl)c1	-9%	3.5µM*	-1%	-10%	10µM*	12*	u	8.2µM*	8.2µM*
CC(C)(C)c1ccc(-c2nc(S(=O)(=O)c3ccccc3)c(N3CCOCC3)o2)cc1	x	19%	-1%	x	11%	x	x	x	x
O=C(/C=C/c1cc(Br)ccc1O)c1ccco1	u	35µM*	-7%	1%	25µM*	27*	u	u	u
